Among the data in PubChem BioAssay AID485275 (NMMLSC, 2010) are inhibition values, retold here.

Out of some 330,000 compounds screened, about 1,400 (0.42%) were called active. What follows is part of a selection rich in actives, with near analogues and random picks from the rest. Unmarked numbers belong to inactive results.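 How the source made its calls: active means plate passing quality check with inhibition over a set limit, or well fluorescence over plate mean plus 4 SD; inactive means the rest.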

The test is described as follows: antifungal drug efflux pump blockers, triplex strains – S. cerevisiae, Nile Red, multiplex, primary screen (AID 485275).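 Further: Nile Red retained in pooled yeast measured as flow cytometry median fluorescence; 0% = buffer negative control and 100% = Enniatin B positive control; higher means more Nile Red kept so more efflux inhibition.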 Particulars: S. cerevisiae Candida pump triplex, at 10 µM, hits give high values.
Consider `Cc1nn(C)cc1N1C(=O)c2cccc3c(N)ccc(c23)C1=O`, for which the inhibition was 0.48% (active).

As for `O=C(CN1C(=O)c2cccnc2Oc2ccc(Cl)cc21)NCCc1ccccc1`, the inhibition is -0.23%. To `O=C(NCCC1CCCCN1S(=O)(=O)c1cccs1)C(=O)Nc1ccc(F)cc1F` (configuration not stated) belongs 0.02%; to `CCn1c(SCC(=O)N/N=C/c2ccccc2OCC(=O)O)nnc1-c1ccc(C(C)(C)C)cc1`, 0.05%. As for `CCOC(=O)CNC(=O)/C=C/c1c(Cl)cccc1Cl`, the figure is -1.16%. Consider `Cc1ccc(-c2csc(NC3OC(=O)c4ccccc43)n2)cc1` (configuration not stated), for which the inhibition is 0.03%. To `O=C(CCC(=O)N1CCCC1)Nc1ccc([N+](=O)[O-])cc1` belongs 0.32%. As for `COc1ccc(C2/C(=C(/O)c3ccc4c(c3)CC(C)O4)C(=O)C(=O)N2Cc2ccncc2)cc1` (configuration not stated), the figure is 0.59%; as for `COC(=O)/C(=C1\Oc2ccc(C(C)(C)C)cc2S1)C(F)(F)F`, -0.15%; as for `Cc1cccc(OCCC(=O)OCc2csc(CC(=O)Nc3ccccc3C)n2)c1`, 0.08%. To `Cc1ccc(N=C2NC(=O)/C(=C/C=C/c3ccco3)S2)cc1C` belongs 2.76% (active); to `COc1cccc(NC(=O)CN(C)C(=O)Cc2ccc(Cl)cc2Cl)c1`, -0.07%; to `CC(=O)N1c2ccccc2N(Cc2ccc([N+](=O)[O-])cc2)C(=O)C1(C)C`, 0.1%. Take `CCOC(=O)c1c(N=CN(C)C)c(C#N)c2n1CCCC2`: the inhibition was -0.18%. As for `CCCc1nc(N2CCN(C)CC2)c2sc(=S)n(-c3ccccc3)c2n1`, the figure is 0.75% (active); as for `CCn1c(=O)c(=O)n(CC)c2cc(S(=O)(=O)N3CCc4ccccc43)ccc21`, -0.1%.

Consider `Cc1cccc(C)c1NC(=O)C(Cl)C(=O)c1ccccc1` (configuration not stated), for which the inhibition was 0.07%. Consider `CCCCN1C(=O)/C(=C/C=C2/C=Cc3ccccc3N2CC)SC1=S`, for which the inhibition was 1% (active). To `O=C(c1ccc(F)cc1)N1CCC(n2nnc3ccccc32)CC1` belongs -0.14%; to `Brc1cnc2ccccc2c1N1CCCCC1`, 0.04%. As for `C/C(=C\c1ccco1)CN1CCC(N2CCC(C(=O)N3CCOCC3)CC2)CC1`, the figure is -0.13%; as for `COc1ccc(C(=O)NC(=S)Nc2ccccc2N2CCN(S(C)(=O)=O)CC2)cc1OC`, 0.06%; as for `CCn1c(SCc2ccccc2)nc2cc(OC)c(OC)cc2c1=O`, -0.05%. To `CCn1ncc(C2=NOC(C(=O)Nc3ccccc3C(=O)OC)C2)c1C` (configuration not stated) belongs -0.18%; to `COc1ccc(C(=O)NC2CC(C)(C)Cc3c2cnn3-c2ccccc2)c(OC)c1` (configuration not stated), 1.15% (active); to `CCOc1ccccc1C1NC(=O)NC(C)=C1C(=O)OCc1ccco1` (configuration not stated), 0.02%. On to `CCN(CC)CCn1c2c(c(SCC(=O)Nc3ccc(C(C)C)cc3)nc1=O)CCC2`, for which the inhibition was -0.06%. Take `CN(C)c1nc2n(c(=O)n1)CCO2`: the inhibition was 0.06%. For `CC12CCC(C(=O)N(c3cccc(Cl)c3)C1=O)C2(C)C` (configuration not stated), the inhibition was 10.2% (active). With `CC1CCCCC1NC(=O)Cn1c(=O)cnc2ccccc21` (configuration not stated), the inhibition is -0.23%. On to `CC1=C(/C=C/C(C)=C/C=C/C(C)=C/C=C/C=C(C)/C=C/C=C(C)/C=C/C2=C(C)CCCC2(C)C)C(C)(C)CCC1`, for which the inhibition was 0.08%. As for `COc1ccc2cc(C3=CC(=O)C[C@H](c4ccc5c(c4)OCO5)C3)ccc2c1`, the figure is -0.01%; as for `C=CC[C@H](CC(=O)NCCO)C(=O)N[C@@H](COC(=O)[C@@H](CC=C)Cc1ccc(F)cc1)Cc1c[nH]c2ccccc12`, -0.26%.

Take `CCOC(=O)C1CCN(C(=O)CN2C(=O)NC(C)(c3ccc4cc(OC)ccc4c3)C2=O)CC1` (configuration not stated): the inhibition is -0.03%. Consider `Cc1csc(NC(=O)c2ccc(-c3ccc(Cl)cc3Cl)o2)n1`, for which the inhibition is 16.6% (active). As for `CC(C)c1ccc(NC(=O)Cn2ncc3ccccc32)cc1`, the figure is 0.04%; as for `O=C(NC(=S)Nc1ccc2oc(=O)ccc2c1)c1ccc(-c2cccc(Cl)c2Cl)o1`, 0.12%; as for `CSCCC(NC(=O)COc1ccccc1)C(=O)OCCOc1ccc(F)cc1` (configuration not stated), 0.07%.

For the compound `Cc1ccc2[nH]c3c(=O)n(CC(=O)NCCc4ccc(Cl)cc4)ncc3c2c1`, the inhibition is 0.66% (active). As for `Cc1ccccc1NC(=O)CSC(=O)c1ccccc1`, the figure is -0.08%.

On to `COCC(C)NC(=O)c1ccc(-n2nc(C(F)(F)F)cc2-c2cccs2)cc1` (configuration not stated), for which the inhibition is -0.07%. To `CC(C)(C)C1CCC(=NNC(=O)c2cc(-c3ccccc3)n[nH]2)CC1` (configuration not stated) belongs 0.31%.

On to `COc1ccccc1CNC(=O)C1CCN(S(=O)(=O)c2ccc3c(c2)CC(C)N3C(=O)C2CC2)CC1` (configuration not stated), for which the inhibition was 0.09%.

As to `Cc1ccc(C)c(NC(=O)c2ccc(OC(=O)c3ccco3)cc2)c1`, the inhibition is 0.04%. With `COc1ccc(OCC(=O)NNC(=O)C2CCC2)cc1`, the inhibition was 0.28%. As for `O=C(COC(=O)Cn1cnc2ccccc2c1=O)NCc1ccccc1Cl`, the inhibition is 0.17%. Take `CCCN1CNC(=S)N(CCc2ccccc2)C1`: the inhibition is -0.07%. As for `Cn1c(N)c(C(=O)COC(=O)COc2ccc(Cl)cc2)c(=O)n(C)c1=O`, the figure is 0%; as for `Nc1ccc2nc3c(=O)[nH]c(=S)[nH]c3nc2c1`, 0.97% (active); as for `O=C1CCN(CCc2ccccc2)CCN1CCOc1ccccc1`, -0.09%.

In the case of `COc1ccc(S(=O)(=O)N2CCCCCC2)cc1C(=O)N(C)Cc1cccc(OC)c1OC`, the inhibition is 0.1%.

Consider `O=C(CSC1CC(=O)N(CCc2ccccc2)C1=O)Nc1ccc(Cl)cc1` (configuration not stated), for which the inhibition is 0.17%. As for `O=C(c1ccc(Cl)nc1)N1CCN(S(=O)(=O)c2ccc3c(c2)OCCO3)CC1`, the figure is -0.06%; as for `N#Cc1ccc(CN2CCN(CC(=O)Nc3ccccc3C(=O)NC3CC3)CC2)cc1`, 0.14%; as for `CCCc1nnc(SCC(=O)Nc2ccc(C(=O)OCC)cc2)o1`, 2.83% (active). Take `CCC(=O)Nc1ccc(S(=O)(=O)Nc2c(NC)c3ccccc3oc2=O)cc1`: the inhibition is 0.02%. Consider `CCc1ccc(/C=N/NC(=O)c2ccc(OC3CCCC3)cc2)s1`, for which the inhibition is -0.12%. To `O=C(CN1C(=O)C2C3CCC(C3)C2C1=O)Oc1ccc2ccccc2c1` (configuration not stated) belongs 5.45% (active). As to `Cc1cccc(-n2c(C)cc(/C=N\NC(=O)c3cccs3)c2C)c1`, the inhibition is -0.56%. For `Fc1ccccc1/C=N/n1c(-c2cccnc2)n[nH]c1=S`, the inhibition was -0.01%. As for `O=C(Cn1c(-c2cscn2)nc2ccccc21)Nc1ccc(Cl)cc1`, the inhibition was -0.15%.

Regarding `O=C(CCc1c[nH]c2ccccc12)NCCOc1ccccc1`, the inhibition was -0.08%. With `NC(=O)C1CCN(CC(O)CSc2ccc(F)cc2)CC1` (configuration not stated), the inhibition was -0.06%.

With `CN1C(=O)/C(=C/c2ccco2)SC1=Nc1cccc(C(=O)O)c1`, the inhibition is -0.02%.

With `NC(=O)c1cc(S(=O)(=O)NCCCc2ccco2)cs1`, the inhibition is -0.02%. To `O=C(OCc1ccc(-c2ccccc2)cc1)c1cccc(O)c1` belongs 20.2% (active); to `COc1cccc(CNC(=O)C(=O)NCCC2CCCCN2S(=O)(=O)c2ccc(C)cc2)c1` (configuration not stated), 0.03%. On to `Cc1cc(-c2ccc(S(=O)(=O)N3CCc4ccccc4C3)s2)on1`, for which the inhibition was -0.2%. For the compound `CCOc1ccccc1/C=c1\sc2nc(-c3ccco3)nn2c1=O`, the inhibition is 3.16% (active).

In the case of `CN1CCN(Cc2c(C(=O)N3CCc4ccccc4C3)nc3ccc(Cl)cn23)CC1`, the inhibition was 0.16%. Regarding `Cc1ccc(C(=O)NC(=S)Nc2ccc(N3CCOCC3)cc2)cc1`, the inhibition is 0%.

With `C=CCC[C@H](Cc1ccc(F)cc1)C(=O)OC[C@H](C)NC(=O)[C@H](CC=C)CC(=O)N(CCO)Cc1ccccc1`, the inhibition is -0.16%. To `Cc1ccc(/C=C(\C#N)C(=O)Nc2cccc3ncccc23)o1` belongs 6.65% (active). For the compound `CC(=O)c1ccc(N2CCN(C(=O)C3CCN(S(=O)(=O)c4ccc5c(c4)CC(C)N5C(=O)C4CC4)CC3)CC2)cc1` (configuration not stated), the inhibition is 40.5% (active). To `O=C(NN1C(=O)C2CCCCC2C1=O)c1ccco1` (configuration not stated) belongs -0.1%; to `O=C(CCNC(=O)c1ccc([N+](=O)[O-])cc1)Nc1ccccc1N1CCOCC1`, 0.19%; to `Cc1ccc(C)c(-n2nnnc2SCC(=O)c2c(N)n(C)c(=O)n(C)c2=O)c1`, -0.07%. For `COc1ccc(S(=O)(=O)N2CCOC2CNC(=O)C(=O)NCc2ccc(F)cc2)cc1` (configuration not stated), the inhibition is 5.66% (active). On to `CC(C)c1nnc(NC(=O)C2CCCN2S(=O)(=O)c2ccc(Cl)cc2)s1` (configuration not stated), for which the inhibition was -0.16%. To `CC(C)n1c(COc2ccccc2)nc2ccccc21` belongs 0.39%; to `O=C(NCC(=O)N1CCN(c2ncc(C(F)(F)F)cc2Cl)CC1)c1ccc(Br)o1`, -0.34%. To `Cc1c(CCO)sc[n+]1CC(=O)OC12CC3CC(CC(C3)C1)C2` belongs -0.46%. On to `COc1ccc(Cc2nc3ccc(C(=O)N4CCC(N(C)C)C4)cc3o2)cc1` (configuration not stated), for which the inhibition was -0.47%. To `CC1CC(C)CN(C(=O)C2CC(=O)N(c3ccc(F)cc3)C2)C1` (configuration not stated) belongs -0.06%; to `Cc1ccc(CN2CCN(Cc3cccc(C)n3)CC2CCO)cc1` (configuration not stated), -0.07%; to `CCn1c(SC(C)C(=O)Nc2ccc(N3CCOCC3)cc2)nnc1-c1ccco1` (configuration not stated), 0.21%. As for `O=C(NCC1CCCO1)c1ccccc1-c1nc(-c2ccccc2Cl)no1` (configuration not stated), the figure is -0.05%.

As usually defined, the inhibition is the change of the read-out against control, counted positive when it falls.
